In PubChem BioAssay (NCI):
The panel holds about 79,000 compounds, 15% with a hit somewhere; the sample as a whole holds those more often. Cut-off read from the data, not from the text of the source: active = growth inhibition above about 70%; inactive = the rest. Where a SMILES comes first, the peptide text is derived from it. The star is where a group is joined. Cbz = O=C(OCc1ccccc1)*

What was measured:
[1] = NCI Yeast Anticancer Drug Screen. Data for the rad50 strain (AID 155);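 note: 0% = growth of vehicle-only cultures of the same strain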; conditions: S. cerevisiae rad50 strain growth inhibition; at 50.0 µM; hits give high values
Procedure, shortened: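 A DNA repair-deficient yeast mutant serves as the test organism; compound-induced growth inhibition is calculated against vehicle-treated cells.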

[2] = NCI Yeast Anticancer Drug Screen. Data for the mec2-1 strain (AID 157); conditions: S. cerevisiae mec2-1 strain, at 50.0 µM, hits give high values
Procedure, shortened: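 Vehicle-treated cultures served as reference for growth inhibition of compound-exposed mec2-1 yeast.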

[3] = NCI Yeast Anticancer Drug Screen. Data for the sgs1 mgt1 strain (AID 161);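 note: 0% = growth of cultures given vehicle only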; conditions: S. cerevisiae sgs1 mgt1 strain, at 50.0 µM, hits give high values
Procedure, shortened: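 Read-out: growth inhibition vs vehicle controls. Cells: mutant yeast strain deficient in DNA damage repair.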

[4] = NCI Yeast Anticancer Drug Screen. Data for the cln2 rad14 strain (AID 165);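 note: 0% = growth equal to vehicle treated cultures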; conditions: S. cerevisiae cln2 rad14 strain, at 50.0 µM, hits give high values
Procedure, shortened: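 Each compound was tested on cln2 rad14 yeast. Inhibition of growth was calculated against vehicle-exposed controls.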

[5] = NCI Yeast Anticancer Drug Screen. Data for the bub3 strain (AID 167); conditions: S. cerevisiae bub3 mutant strain, at 50.0 µM, hits give high values
Procedure, shortened: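 Inhibition values come from growth of compound-treated mutant yeast normalised to vehicle-treated controls.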

[6] = NCI Yeast Anticancer Drug Screen. Data for the mlh1 rad18 strain (AID 175); conditions: S. cerevisiae mlh1 rad18 strain growth inhibition; at 50.0 µM; hits give high values
Procedure, shortened: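 Vehicle-treated cultures served as the reference for growth inhibition in a yeast strain carrying DNA damage repair alterations exposed to each compound.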

Measured: growth inhibition

CC(=O)N1C(OC(C)C)CC(C)N1c1ccccc1 (stereo not given)
inactive: [1] -7.45% | [2] -15.8% | [3] -38.4% | [4] 3.35% | [5] -22.8% | [6] -38.3%

COc1ccc(C[N+](C)(C)N)cc1OC
inactive: [1] -13.8% | [2] -18.2% | [3] -21.9% | [4] -9.7% | [5] -40.5% | [6] -34.1%

COc1ccc(-c2cc3cc(Cl)cc(Cl)c3oc2=O)cc1OC
inactive: [1] -13.6% | [2] -8.6% | [3] -17.8% | [4] -4.85% | [5] -3.25% | [6] -16.1%

O=[N+]([O-])c1cc2c3ccccc3ccc2c2ccccc12
inactive: [1] -5.6% | [2] 6.95% | [3] 12.2% | [4] -78.8% | [5] 19.6% | [6] 21.6%

FC(F)(F)c1cccc(NC(=S)N2CCOCC2)c1
inactive: [1] 0.35% | [2] -2% | [3] 1.05% | [4] -4.2% | [5] 0.3% | [6] -11.7%

C(=C\P(c1ccccc1)c1ccccc1)/P(/C=C/P(c1ccccc1)c1ccccc1)c1ccccc1
inactive: [1] -18.4% | [2] -14.8% | [3] -42.1% | [4] 8.15% | [5] -18.9% | [6] -28.1%

OCCN(Cc1ccccc1)C(c1ccccc1)C(O)c1ccccc1 (stereo not given)
inactive: [1] -2.8% | [2] 7.65% | [3] 24.2% | [4] 29.2% | [5] 1.7% | [6] 1.3%

CN(C)CCNc1ccc2ncn3c4ccccc4c(=O)c1c23
inactive: [1] 13.4% | [2] -0.35% | [3] -4.95% | [4] 27.1% | [5] -0.1% | [6] 46.5%

Cc1nn(C(=O)c2ccc(Cl)cc2)c2c1C(c1ccccc1)SC(N)=N2 (stereo not given)
inactive: [1] -18.6% | [2] -38% | [3] -5.15% | [4] 6.2% | [5] 18.4% | [6] -3.5%

C=CCC1(C)C(=O)CCC1=O
inactive: [1] -18.5% | [2] -5.8% | [3] 0.6% | [4] -12.6% | [5] 1.15% | [6] -4.1%

O=S1(=O)c2ccccc2N(O)C2=NCCN21
inactive: [1] -50.1% | [2] -46.7% | [3] -65.8% | [4] -6.35% | [5] -30.9% | [6] -33.9%

CCCCNCCCC
inactive: [1] 2.15% | [2] 2% | [3] -27.1% | [4] -3.65% | [5] -8% | [6] -16.6%

O=c1ccc2cc(Br)ccc2o1
inactive: [1] 6.65% | [2] 16.7% | [3] 16.6% | [4] -16.4% | [5] 10.7% | [6] 4.35%

CCCCn1cnc2c(SCc3ccc(Cl)cc3Cl)nc(N)nc21
inactive: [1] 1.15% | [2] 25.2% | [3] 7.35% | [4] 21.2% | [5] 15.3% | [6] -8.2%

CC(O)C(O)C(O)CO (stereo not given)
inactive: [1] 6.1% | [2] 18.4% | [3] -3.85% | [4] 19.8% | [5] 24.4% | [6] 8.95%

CC1CCCCN1CCCO (stereo not given)
inactive: [1] 14.6% | [2] -32.4% | [3] -22.1% | [4] 3.05% | [5] -14.6% | [6] 17.4%

O=C(O)c1oc(C(=O)O)c(C(=O)O)c1C(=O)O
inactive: [1] -15% | [2] -38.1% | [3] -18.6% | [4] -28.6% | [5] -32.1% | [6] 7.6%

Nc1nc(N)c(-c2ccccc2)c(CCC(=O)Nc2ccc(Cl)cc2)n1
inactive: [1] -34.8% | [2] 3.95% | [3] -3.35% | [4] -27.9% | [5] -21.5% | [6] 7.8%

Cc1cn(C2CC(N(C)C)C(CO)O2)c(=O)[nH]c1=O (stereo not given)
inactive: [1] -28.2% | [2] -25.8% | [3] -18.4% | [4] 12.3% | [5] -28.3% | [6] -34.8%

CCOC(=O)c1oc2cc(O)cc(O)c2c(=O)c1-c1ccc(OC)cc1
inactive: [1] 7.8% | [2] -30.4% | [3] 11.6% | [4] 11.1% | [5] 3.1% | [6] 0.35%

Cc1ccc2cccc(N)c2n1
inactive: [1] 21.4% | [2] -0.15% | [3] -8% | [4] -33.5% | [5] 18% | [6] 7.2%

NC(=O)c1nsc(-c2ccc([N+](=O)[O-])cc2)c1N
inactive: [1] -10.8% | [2] 0.9% | [3] -1.8% | [4] 30.6% | [5] -17.8% | [6] -3.7%

c1ccc2cc3c(cc2c1)[nH]c1ccccc13
inactive: [1] -10.7% | [2] -26.4% | [3] -0.85% | [4] -3.1% | [5] -25.4% | [6] 14.8%

Cc1cccc(C)n1
inactive: [1] -1.85% | [2] -22.1% | [3] -3.15% | [4] -1.85% | [5] -6.55% | [6] -21.4%

O=[N+]([O-])c1ccc(N/N=C2/C(=C/c3cccc4ccccc34)CCc3ccccc32)c([N+](=O)[O-])c1
inactive: [1] -13.6% | [2] -16.3% | [3] -20.8% | [4] -32.5% | [5] 37.5% | [6] -19.6%

CC(C)(OC(=O)c1ccc([N+](=O)[O-])cc1)C1CC1
inactive: [1] -12.1% | [2] 1.55% | [3] -23.6% | [4] -28.9% | [5] -11.1% | [6] -24.4%

COc1ccc2[nH]c3c(c(=O)c2c1)CCCC3
inactive: [1] -1.15% | [2] -12.9% | [3] 2.85% | [4] -6.2% | [5] 5.8% | [6] -12.7%

COc1ccc(CNc2ccccc2)cc1OC
inactive: [1] -6% | [2] 7.95% | [3] -3% | [4] -33.6% | [5] -9.15% | [6] -40%

Cc1ccccc1C1OC2=C(Nc3ccc(Cl)cc3N2)C1=O (stereo not given)
inactive: [1] 15.6% | [2] -1.65% | [3] 10.3% | [4] 9.85% | [5] -11.8% | [6] 25.2%

CNC(=O)OCc1c(COC(=O)NC)c2n(c1C)CSC2
inactive: [1] 4.95% | [2] -14.4% | [3] -11.3% | [4] -7.9% | [5] -5.45% | [6] 2%

COc1ccc(C)cc1NC(=O)/C=C/c1ccccc1
inactive: [1] 1.6% | [2] -6.6% | [3] -6.5% | [4] 16.2% | [5] 30.8% | [6] -7.65%

O=S(=O)(c1ccccc1)c1ccc(CI)cc1
inactive: [1] 15.8% | [2] 19.9% | [3] 5.05% | [4] 17.4% | [5] 13.7% | [6] 9.05%

CC(NC(=O)C(NC(=O)OCc1ccccc1)C(C)C)C(=O)NCC(=O)O (stereo not drawn) (Cbz-Val-Ala-Gly-OH; configuration not given here)
inactive: [1] -0.05% | [2] -23.2% | [3] -9.9% | [4] 19.8% | [5] 7.1% | [6] -4.45%

O=C(O)CCC(=O)CCc1ccccc1C(=O)O
inactive: [1] 12.3% | [2] -15.8% | [3] 4.3% | [4] -38.1% | [5] -23.1% | [6] 7.85%

NCc1c(Cl)c(Cl)c(Cl)c(CN)c1Cl
inactive: [1] 21.3% | [2] -14.2% | [3] 14.1% | [4] 11.9% | [5] 17.8% | [6] 19.5%

N#C/C(=C/NC(=S)Nc1ccccc1)C(N)=O
inactive: [1] -31.6% | [2] -30.8% | [3] -26.8% | [4] -20% | [5] -15.7% | [6] -16.5%

COC(=O)C1=C(C)NC(C)=C(C(=O)OC)C1c1cc2ccccc2n2nnnc12
inactive: [1] 26.7% | [2] 11.1% | [3] 31.2% | [4] -1.75% | [5] 7.5% | [6] 47.4%

Cc1cc(S(=O)(=O)Cl)ccc1Cl
inactive: [1] 14.6% | [2] 1.3% | [3] -0.6% | [4] -29.2% | [5] 9.05% | [6] 7.6%

CC(=O)Oc1ccccc1OC(=S)N(C)C
inactive: [1] 11.2% | [2] -7.35% | [3] -5.5% | [4] -39.2% | [5] 15.8% | [6] -26.8%

O=S(=O)(C/C=C/COc1ccccc1)c1ccc2ccccc2c1
inactive: [1] 3.05% | [2] 2.65% | [3] 23.8% | [4] 3.6% | [5] -5.85% | [6] -12.9%
